Measured values taken from paper PMC6919601, “Identification of Plasmodium dipeptidyl aminopeptidase allosteric inhibitors by high throughput screening” (PLoS ONE, 2019).
Hit rate of the full screen: of about 110,000 compounds, about 230 (0.21%) showed an effect of 50% or more. This is one part of a sample in which strong results are shown more often than they occur.

Each compound was assayed against DPAP1 (Plasmodium falciparum, UniProt Q8IIJ9) (assay: primary screen, percent inhibition; read by cleavage of a fluorogenic dipeptide substrate; higher = more effect of the substance).
Set-up: species or system P. falciparum D10 trophozoite lysates; single well
Description: HTS was performed in black 384-well plates. The first and last two columns of each plate contained our negative (DMSO) and positive (10 μM JCP410) controls, and the 20 central columns the test compounds at 10 μM. Compounds were first diluted 50-fold into assay buffer (50 mM sodium acetate, 5 mM MgCl2, 10 mM β-mercaptoethanol, and 0.1% CHAPS, pH 5.5) from a 10 mM DMSO stock plates. One microliter of this 200 μM intermediate stock plate was dispensed into the assay plate. […] After 30 min, the reaction was quenched with 20 μL of 0.5 M acetic acid, and the fluorescent intensity measured at 523 nm (λex = 492 nm) using an Analyst HT multimode plate reader (Molecular Devices).
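Note: 30 min substrate incubation versus DMSO and 10 µM JCP410 controls.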

Chain of DPAP1 (Q8IIJ9 whole entry, looked up): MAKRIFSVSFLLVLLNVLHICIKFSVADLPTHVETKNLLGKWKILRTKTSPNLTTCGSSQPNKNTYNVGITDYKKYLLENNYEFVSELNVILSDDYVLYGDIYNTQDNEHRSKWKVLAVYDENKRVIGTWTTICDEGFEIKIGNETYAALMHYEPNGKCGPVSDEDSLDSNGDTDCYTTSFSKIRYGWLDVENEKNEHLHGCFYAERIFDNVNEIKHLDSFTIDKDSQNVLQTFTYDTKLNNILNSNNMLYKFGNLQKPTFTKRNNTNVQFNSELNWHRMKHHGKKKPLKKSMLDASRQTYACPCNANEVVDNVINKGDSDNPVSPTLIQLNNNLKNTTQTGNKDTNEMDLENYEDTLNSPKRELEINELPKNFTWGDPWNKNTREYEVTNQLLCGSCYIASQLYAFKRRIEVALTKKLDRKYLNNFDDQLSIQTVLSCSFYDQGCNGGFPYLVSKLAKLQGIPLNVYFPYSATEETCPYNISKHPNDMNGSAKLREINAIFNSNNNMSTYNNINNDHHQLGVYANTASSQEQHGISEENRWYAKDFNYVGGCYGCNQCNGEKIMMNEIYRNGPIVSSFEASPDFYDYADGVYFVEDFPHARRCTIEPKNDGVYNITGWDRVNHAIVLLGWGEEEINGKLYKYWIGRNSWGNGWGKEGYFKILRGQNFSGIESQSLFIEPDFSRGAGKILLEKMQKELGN

Row | SMILES | % Inhibition @ 10 uM [%]
1 | CCOC(=O)/C(C#N)=C/c1c(Oc2ccccc2OC)nc2ccccn2c1=O | -5.1
2 | Cc1ccc(C2CC(=O)N3CN(Cc4cccnc4)CSC3=C2C#N)cc1 (centres unmarked) | 43.8
3 | COc1cccc(CN(C(=O)c2cc3ccccc3oc2=O)C2CCS(=O)(=O)C2)c1 (centres unmarked) | 0.366
4 | COc1cc(C2C(C#N)=C(N)SC(N)=C2C#N)ccc1O | 28.3
5 | COCCN1C(=O)/C(=C/c2cccc(C)c2)S/C1=N\c1ccccc1 | 64.4
6 | CC(C)CSc1nc(N)c2c3c(sc2n1)CCC3 | 81.4
7 | Cc1nn(C)c2c1c(-c1ccccc1)cc(=O)n2Cc1cccc(F)c1 | 2.65
8 | Cc1ccsc1CCN1CSC2=C(C#N)C(c3ccc(Cl)cc3)CC(=O)N2C1 (centres unmarked) | 51.6
9 | COc1cc(C2=N/C(=C\c3ccc(C(C)(C)C)cc3)C(=O)O2)cc(OC)c1OC | 84.3
10 | COc1cccc(CN2CCN(Cc3ccc(OC)c(OC)c3OC)CC2)c1 | -6.74
11 | Cc1cc(N(C)C)c(=O)n(-c2ccccc2)n1 | 5.74
12 | Cc1cc(C)c2c(n1)SCC(=O)N2CC(=O)NCc1cccc(Cl)c1 | -6.01
13 | COC(=O)CSc1nc(C)c(C)c(C)c1C#N | 4.15
14 | COc1ccccc1CNC(=O)c1c2c(nn1C)-c1ccccc1SC2 | 8.62
15 | COc1ccc2nc3sc(C(=O)NCCCN4CCc5ccccc5C4)cc3cc2c1 | 64.7
16 | CC(=O)c1cccc(NC(=O)c2ccc(N(C)S(=O)(=O)c3ccc(C)cc3)cc2)c1 | 5.24
17 | CC1=C(C)CC(C(=O)NCc2ccc(F)cc2)C(C(=O)O)C1 (centres unmarked) | 8.6
18 | CCOC(=O)c1cnn2c(C(F)(F)F)cc(C)nc12 | -3.53
19 | O=C(c1cnn2c(C(F)F)cc(-c3ccccc3)nc12)N1CCN(c2ccccn2)CC1 | 5.65
20 | O=c1oc2c(cc(NS(=O)(=O)c3ccc(F)cc3)c3ccccc32)s1 | -2.54
21 | Cc1cccc(CCNC(=O)c2noc3c2COc2ccccc2-3)c1 | 75.2
22 | Cc1cc(C)c(C#N)c(SCc2ccccc2F)n1 | 40.7
23 | Nc1ncnc2c1nc(S(=O)(=O)O)n2Cc1ccccc1 | -1.69
24 | CCOC(=O)C1=NNC2C(=O)N(c3ccc(F)cc3)C(=O)C12 (centres unmarked) | -5.48
25 | C/N=C1/S/C(=C\c2ccc(N3Cc4ccccc4C3)cc2)C(=O)N1C | -5.19
26 | COc1ccc(-n2c(=S)[nH]c3sc4c(c3c2=O)CCCCC4)cc1 | 12.4
27 | COCC(=O)Nc1nc2nccc(C)n2n1 | -1.31
28 | CC(C)Cc1c(C#N)c(SCC(N)=O)nc2c1CCCC2 | 9.71
29 | O=C1c2cccc3cccc(c23)C(=O)N1O | 13.1
